The results in this text go back to the antibiotic and cytotoxicity screens of Wong et al. (2023).

Structures are written as SMILES. Among all 39,000 compounds or so, about 3,300 (8.5%) were called active. Shown is part of a subset that was picked to be rich in actives.

This test deals with HepG2. Description: cytotoxicity call (relative viability < 0.9). The conditions noted are these: 10 µM.
In the case of `Cc1noc(C)c1NC(=O)Nc1ccc2c(c1)C(=O)N([C@H](C)CO)C[C@H](C)[C@H](CN(C)C(=O)Nc1ccc(C(F)(F)F)cc1)OCCCC[C@H](C)O2`, the cytotoxicity call is “inactive”.

Consider `NC(Cc1cc(I)c(Oc2ccc(O)c(I)c2)c(I)c1)C(=O)O` (configuration not stated), for which the cytotoxicity call is “inactive”.

In the case of `C[C@H](CO)N1C[C@H](C)[C@H](CN(C)Cc2ccc(C(=O)Nc3ccccc3N)cc2)Oc2c(NC(=O)Nc3cccc4ccccc34)cccc2C1=O`, the cytotoxicity call was “active”.

Regarding `COc1ccc([C@@H]([C@H](Cc2ccccc2)OC(C)=O)N2C[C@@H](CC(=O)N(C)C)[C@@H]3[C@H]([C@@H]2Cc2ccccc2)N(C)O[C@H]3c2ccccc2)cc1`, the cytotoxicity call is “inactive”.

Turning to `C[C@H](CO)N1C[C@H](C)[C@H](CN(C)C(=O)CCC(F)(F)F)OCc2ccccc2-c2c(n(C)c3ccccc23)C1=O`, the cytotoxicity call is “inactive”.

For the compound `C[C@@H]1CCCCO[C@H](CN(C)C(=O)Nc2ccccc2)[C@@H](C)CN([C@@H](C)CO)C(=O)c2cc(NS(=O)(=O)c3cccs3)ccc2O1`, the cytotoxicity call is “active”.

As to `COc1ccc(NC(=O)N(C)C[C@H]2Oc3c(NC(=O)CCCCCC(=O)Nc4ccccc4N)cccc3C(=O)N([C@@H](C)CO)C[C@H]2C)cc1`, the cytotoxicity call is “inactive”.

In the case of `CC(CCC(=O)O)C1CCC2C3C(O)CC4CC(O)CCC4(C)C3CC(O)C12C` (configuration not stated), the cytotoxicity call is “inactive”.

For `CCS(=O)(=O)N1CC[C@]2(CC1)CN([C@H](CO)c1c2c2ccc(cc2n1C)OC)C(=O)Nc1c(noc1C)C`, the cytotoxicity call was “inactive”.

Regarding `O=C(CN1CCOCC1)N[C@H]1CC[C@H](CCNC(=O)C2CCC2)O[C@H]1CO`, the cytotoxicity call was “inactive”.

As to `C[C@H]1CN([C@@H](C)CO)C(=O)c2cc(NC(=O)Nc3ccc(C(F)(F)F)cc3)ccc2O[C@@H]1CN(C)Cc1ccc(Cl)c(Cl)c1`, the cytotoxicity call was “inactive”.

For `CN1CCN(CCCN2c3ccccc3Sc3ccc(C(F)(F)F)cc32)CC1.Cl.Cl`, the cytotoxicity call is “active”.

`C[C@@H]1CCCCO[C@@H](CN(C)Cc2ccc(C(F)(F)F)cc2)[C@@H](C)CN([C@H](C)CO)C(=O)c2cc(NS(=O)(=O)c3cccs3)ccc2O1`: the cytotoxicity call is “active”.

With `CN1CCN(C(=O)C[C@@H]2CC[C@@H]3[C@H](COC[C@H](O)CN3S(=O)(=O)c3cccc(Cl)c3)O2)CC1`, the cytotoxicity call was “inactive”.

Take `COCC(=O)Nc1ccccc1C(=O)O`: the cytotoxicity call was “inactive”.

On to `C[C@H](CO)N1C[C@H](C)[C@H](CN(C)S(=O)(=O)c2ccc(F)cc2)Oc2ccc(NS(=O)(=O)c3ccccc3)cc2C1=O`, for which the cytotoxicity call is “inactive”.

Turning to `Cc1ccc(S(=O)(=O)N(C)C[C@H]2Oc3ncc(C#CCC(C)C)cc3C(=O)N([C@@H](C)CO)C[C@@H]2C)cc1`, the cytotoxicity call was “inactive”.

With `C[C@@H]1CCCCO[C@@H](CN(C)Cc2ccc3c(c2)OCO3)[C@H](C)CN([C@@H](C)CO)C(=O)c2cc(NS(=O)(=O)c3ccc(F)cc3)ccc2O1`, the cytotoxicity call is “inactive”.

Take `COc1cccc(-c2ccc3c(c2)O[C@H](CN(C)C(=O)C2CCC2)[C@H](C)CN([C@H](C)CO)S3(=O)=O)c1`: the cytotoxicity call is “inactive”.

`COc1ccccc1C#Cc1cnc2c(c1)C(=O)N([C@H](C)CO)C[C@H](C)[C@@H](CN(C)S(=O)(=O)c1cn(C)cn1)O2`: the cytotoxicity call was “inactive”.

On to `C[C@@H]1CCCCO[C@@H](CN(C)CC2CC2)[C@@H](C)CN([C@H](C)CO)C(=O)c2cc(NC(=O)Nc3ccc4c(c3)OCO4)ccc2O1`, for which the cytotoxicity call is “inactive”.

For `C[C@H](CO)N1C[C@H](C)[C@@H](CN(C)Cc2ccc(C(F)(F)F)cc2)Oc2ccc(NC(=O)CCCCCC(=O)Nc3ccccc3N)cc2CC1=O`, the cytotoxicity call is “inactive”.

Consider `CC1(C)OC2CC3C4CC(F)C5=CC(=O)C=CC5(C)C4C(O)CC3(C)C2(C(=O)CO)O1` (configuration not stated), for which the cytotoxicity call was “inactive”.

Turning to `CS(=O)(=O)Nc1ccc2c(c1)[C@H]1C[C@@H](CC(=O)NCc3ccc(-c4ccccc4)cc3)O[C@@H](CO)[C@H]1O2`, the cytotoxicity call was “inactive”.

In the case of `O[C@H]1[C@H](O)[C@@H](O)[C@H](O)[C@@H](O)[C@H]1O`, the cytotoxicity call was “inactive”.

Consider `CC(C)NC(=O)Nc1ccc2c(c1)CC(=O)N([C@H](C)CO)C[C@@H](C)[C@@H](CN(C)Cc1ccc(-c3ccccc3)cc1)O2`, for which the cytotoxicity call was “active”.

Consider `COc1ccc(CN(C)C[C@H]2OCCCC[C@H](C)Oc3ccc(NS(=O)(=O)c4ccc(C)cc4)cc3C(=O)N([C@H](C)CO)C[C@H]2C)cc1`, for which the cytotoxicity call was “inactive”.

For `C#CC1(OC(C)=O)CCC2C3CCC4=CC(=NO)CCC4C3CCC21CC` (configuration not stated), the cytotoxicity call was “active”.

For the compound `CC(=O)O[C@@H]1CC[C@@]2(C)[C@@H](CC[C@]3(C)[C@@H]2C(=O)C=C2[C@@H]4[C@@H](C)[C@H](C)CC[C@]4(C)CC[C@]23C)[C@@]1(C)C(=O)O`, the cytotoxicity call was “inactive”.

As for `C[C@@H]1CCCCO[C@@H](CN(C)Cc2ccc3c(c2)OCO3)[C@@H](C)CN([C@@H](C)CO)C(=O)c2cc(NC(=O)Nc3ccccc3)ccc2O1`, the cytotoxicity call was “active”.

Regarding `C[C@H](CO)N1C[C@H](C)[C@@H](CN(C)S(C)(=O)=O)Oc2c(cccc2N(C)C)C1=O`, the cytotoxicity call is “inactive”.

With `COC(=O)CCC(C)C1CCC2C3C(O)CC4CC(O)CCC4(C)C3CC(O)C12C` (configuration not stated), the cytotoxicity call is “active”.

Take `C=CC1=C(C(=O)O)N2C(=O)[C@@H](NC(=O)/C(=N\OCC(=O)O)c3csc(N)n3)[C@H]2SC1`: the cytotoxicity call is “inactive”.

Consider `C[C@@H]1CN([C@@H](C)CO)C(=O)c2cc(NC(=O)c3ccccc3)ccc2O[C@@H](C)CCCCO[C@@H]1CN(C)C(=O)Nc1ccc(C(F)(F)F)cc1`, for which the cytotoxicity call was “active”.

For `C[C@@H]1CCCCO[C@@H](CN(C)CC2CCCCC2)[C@@H](C)CN([C@H](C)CO)C(=O)c2cc(NC(=O)C3CCCCC3)ccc2O1`, the cytotoxicity call was “inactive”.

As for `C[C@@H]1CN([C@@H](C)CO)C(=O)Cc2cc(NC(=O)Nc3ccc4c(c3)OCO4)ccc2O[C@H]1CN(C)Cc1ccc(C(F)(F)F)cc1`, the cytotoxicity call is “inactive”.

In the case of `O=C(C[C@@H]1CC[C@H](NC(=O)CN2CCOCC2)[C@H](CO)O1)NCCc1ccncc1`, the cytotoxicity call is “inactive”.

Turning to `CC(C)NC(=O)Nc1cccc2c1O[C@@H](CN(C)Cc1ccc(-c3ccccc3)cc1)[C@@H](C)CN([C@@H](C)CO)C2=O`, the cytotoxicity call is “inactive”.

On to `Cc1noc(C)c1NC(=O)Nc1cccc2c1O[C@@H](CN(C)Cc1ccc(C(F)(F)F)cc1)[C@@H](C)CN([C@H](C)CO)C2=O`, for which the cytotoxicity call was “inactive”.

Turning to `C[C@H]1CN([C@@H](C)CO)C(=O)c2cc(NC(=O)Nc3ccc4c(c3)OCO4)ccc2O[C@@H]1CN(C)Cc1ccc(Oc2ccccc2)cc1`, the cytotoxicity call is “active”.

In the case of `C[C@H](CO)N1C[C@H](C)[C@@H](CN(C)C(=O)Nc2ccc3c(c2)OCO3)Oc2c(NS(=O)(=O)c3cn(C)cn3)cccc2C1=O`, the cytotoxicity call was “inactive”.

For `C[C@@H]1CCCCO[C@H](CN(C)C(=O)NC2CCCCC2)[C@@H](C)CN([C@@H](C)CO)C(=O)c2cc(NS(=O)(=O)c3ccccc3)ccc2O1`, the cytotoxicity call was “inactive”.

With `C[C@@H]1CN([C@@H](C)CO)C(=O)c2cc(NC(=O)Nc3ccc(F)cc3)ccc2O[C@@H](C)CCCCO[C@@H]1CN(C)C(=O)c1ccccc1`, the cytotoxicity call was “inactive”.

In the case of `C[C@H]1CCCCO[C@@H](CN(C)C(=O)Nc2ccc3c(c2)OCO3)[C@@H](C)CN([C@@H](C)CO)C(=O)c2cc(NC(=O)C3CCCCC3)ccc2O1`, the cytotoxicity call was “inactive”.

With `C[C@H](CO)N1C[C@H](C)[C@H](CN(C)Cc2ccc(C(=O)O)cc2)Oc2ccc(NS(C)(=O)=O)cc2C1=O`, the cytotoxicity call was “inactive”.

Turning to `C[C@@H]1CN([C@@H](C)CO)C(=O)Cc2cc(NC(=O)Nc3ccc(C(F)(F)F)cc3)ccc2O[C@H]1CN(C)Cc1ccc(C(=O)O)cc1`, the cytotoxicity call was “inactive”.

For the compound `CC(C)NC(=O)N(C)C[C@@H]1Oc2ccc(NC(=O)NC3CCCCC3)cc2C(=O)N([C@@H](C)CO)C[C@@H]1C`, the cytotoxicity call is “inactive”.

Take `Cc1ccc(S(=O)(=O)N(C)C[C@H]2Oc3ccc(NC(=O)C4CC4)cc3C(=O)N([C@@H](C)CO)C[C@H]2C)cc1`: the cytotoxicity call is “inactive”.

On to `COc1ccc(S(=O)(=O)N(C)C[C@H]2OCCCC[C@@H](C)Oc3ccc(NC(=O)Nc4ccc5c(c4)OCO5)cc3C(=O)N([C@@H](C)CO)C[C@@H]2C)cc1`, for which the cytotoxicity call was “active”.

On to `C[C@H]1CN([C@@H](C)CO)C(=O)Cc2cc(NC(=O)Nc3cccc4ccccc34)ccc2O[C@H]1CN(C)S(=O)(=O)c1ccc(Cl)cc1`, for which the cytotoxicity call is “active”.

As to `Cc1ccc(S(=O)(=O)N(C)C[C@H]2Oc3c(NS(=O)(=O)c4cn(C)cn4)cccc3C(=O)N([C@H](C)CO)C[C@H]2C)cc1`, the cytotoxicity call was “inactive”.

For `C[C@@H]1CN([C@@H](C)CO)C(=O)c2cc(NC(=O)CCCCCC(=O)Nc3ccccc3N)ccc2O[C@@H]1CN(C)CC1CCCCC1`, the cytotoxicity call was “inactive”.

On to `C[C@@H]1CN([C@H](C)CO)C(=O)c2cc(NC(=O)Cc3ccccc3)ccc2O[C@@H](C)CCCCO[C@H]1CN(C)Cc1ccccc1`, for which the cytotoxicity call was “inactive”.

`COc1ccc(NC(=O)Nc2ccc3c(c2)C(=O)N([C@@H](C)CO)C[C@@H](C)[C@H](CN(C)C(=O)Nc2ccccc2)OCCCC[C@H](C)O3)cc1`: the cytotoxicity call is “inactive”.

On to `CC(=O)OC1CCC2(C)C(CCC3(C)C2CCC24OC(=O)C5(CCC(C)C(C)C52)CCC34C)C1(C)C` (configuration not stated), for which the cytotoxicity call was “inactive”.

Consider `COc1ccc(CN(C)C[C@@H]2Oc3ccc(NC(=O)CCCN(C)C)cc3C(=O)N([C@@H](C)CO)C[C@H]2C)cc1`, for which the cytotoxicity call was “inactive”.

Consider `C[C@H]1CN([C@@H](C)CO)C(=O)c2cc(Br)cnc2O[C@@H]1CN(C)S(=O)(=O)c1ccccc1`, for which the cytotoxicity call was “inactive”.

With `CCOC(=O)[C@H]1CC(C)=NNC1=O`, the cytotoxicity call is “inactive”.

`CNc1ncnc2c1ncn2[C@@H]1O[C@H](CO)[C@@H](O)[C@H]1O`: the cytotoxicity call is “inactive”.

Consider `C[C@H]1CCCCO[C@H](CN(C)S(=O)(=O)c2ccc(Cl)cc2)[C@@H](C)CN([C@@H](C)CO)C(=O)c2cc(NS(=O)(=O)c3cccs3)ccc2O1`, for which the cytotoxicity call is “inactive”.

`C[C@H](CO)N1C[C@H](C)[C@@H](CN(C)Cc2ccc(Oc3ccccc3)cc2)Oc2ccc(NC(=O)CCCN(C)C)cc2C1=O`: the cytotoxicity call is “inactive”.

For `Cc1noc(C)c1S(=O)(=O)N(C)C[C@H]1OCCCC[C@H](C)Oc2ccc(NS(C)(=O)=O)cc2C(=O)N([C@@H](C)CO)C[C@@H]1C`, the cytotoxicity call is “inactive”.
